Compounds without any hit were thinned out: in the full panel of roughly 83,000, 20% have a hit.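 In brief: 96-well plates, 48 h treatment, single concentration, percent growth endpoint.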 Unmarked numbers belong to inactive results. Calls of active or inactive are those of the source. The calls were made as follows: active = growth percent below 10; inactive = the rest.

For this assay, the system named is MDA-MB-468 breast. Description: NCI-60 one-dose screen, 48 h (100 = growth as untreated, 0 = no growth, -100 = all killed). Particulars: 10 µM unless noted.
As for `Cc1cc(C(C)(C)CC(C)(C)C)ccc1OCCOCC[N+](C)(C)Cc1ccccc1`, the growth is -82.5% (active).

On to `CN1CCN(c2ccc(OC(F)(F)F)c(Nc3ncc4c(n3)-c3c(c(C(N)=O)nn3CCO)CC4)c2)CC1`, for which the growth is 9.13% (active).

On to `C#CCNC(=O)[C@H](Cc1ccccc1)NC(=O)[C@]12CC[C@@H](C(=C)C)[C@@H]1[C@H]1CC[C@@H]3[C@@]4(C)Cc5c([nH]c6ccccc56)C(C)(C)[C@@H]4CC[C@@]3(C)[C@]1(C)CC2`, for which the growth is 97.9%.

In the case of `Cc1cccc(C(=O)O)n1`, the growth is 111%.

For the compound `COc1nc(=O)n(C2C=CC(=O)O2)cc1F` (stereo unspecified), the growth is 11.9%.

On to `COc1ccc(N2CCN(c3nc(-c4ccccc4)c(C#N)c(=O)[nH]3)CC2)cc1`, for which the growth was 97.9%.

Regarding `COc1ccc(C2=NN(C(C)=O)C(c3cccc(Nc4ccnc5cc(Cl)ccc45)c3)C2)cc1` (stereo unspecified), the growth was 38.9%.

With `CN1CCN(CC#CCn2c3c(c4ccccc42)C[C@]2(C)[C@H]4CC=C5[C@@H]6CC(C)(C)CC[C@]6(C(=O)N6CCOCC6)CC[C@@]5(C)[C@]4(C)CC[C@H]2C3(C)C)CC1`, the growth was 79.4%.

Regarding `COc1cc(-c2csc(NC(=O)Nc3cc(C(F)(F)F)cc(C(F)(F)F)c3)n2)cc(OC)c1OC`, the growth is 4.77% (active).

For the compound `Cc1ccc2oc(=O)cc(C3c4ccc([nH]4)C(c4cc(=O)oc5ccc(C)cc45)c4ccc([nH]4)C(c4cc(=O)oc5ccc(C)cc45)c4ccc([nH]4)C(c4cc(=O)oc5ccc(C)cc45)c4ccc3[nH]4)c2c1` (stereo unspecified), the growth was -28.6% (active).

For the compound `CCCCCCCCCN(CCCCCCCCC)C(C)C(=O)c1ccc2cc(Br)c3ccccc3c2c1` (stereo unspecified), the growth is 99.2%.

The record behind these values is PubChem BioAssay (NCI).
